# Experiments:
# Assay in all cases: yeast three-hybrid, YBZ-1, SC-Leu-His + 0.5 mM 3-AT, 4 days
# Conditions in all cases: tags: N-Gal4 AD-HA kept; label: inside an RPR1-promoter hybrid RNA with tandem MS2 sites; ssRNA
# PUM1 PUF domain R1-RQN = PUM1 PUF domain R1-RQN (Homo sapiens, UniProt Q14671 828-1176, S863R;R864Q;Q867N)
# Summary of the method: (§1)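 A centromeric plasmid in strain YBZ-1 co-expressed Pumilio-1 PUF domain libraries, randomized at the three base-contacting residues of each repeat, with matching RNA elements; the strain carries a LexA–MS2 coat fusion and a HIS3 reporter. After four days on SC-Leu (input) or SC-Leu-His + 0.5 mM 3-AT (selection), the repeat regions were PCR-amplified and Illumina-sequenced. The interaction score is the log change in variant frequency from input to selection, using log2 and a pseudocount of 1 where absent.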
# PUM1 PUF domain R5-GWW = PUM1 PUF domain R5-GWW (Homo sapiens, UniProt Q14671 828-1176, C1007G;R1008W;Q1011W)
# Summary of the method: as §1
# PUM1 PUF domain R3-TFL = PUM1 PUF domain R3-TFL (Homo sapiens, UniProt Q14671 828-1176, C935T;R936F;Q939L)
# Summary of the method: as §1
# PUM1 PUF domain R3-PWV = PUM1 PUF domain R3-PWV (Homo sapiens, UniProt Q14671 828-1176, C935P;R936W;Q939V)
# Summary of the method: as §1
# PUM1 PUF domain R3-SNP = PUM1 PUF domain R3-SNP (Homo sapiens, UniProt Q14671 828-1176, C935S;R936N;Q939P)
# Summary of the method: as §1
# PUM1 PUF domain R5-SRI = PUM1 PUF domain R5-SRI (Homo sapiens, UniProt Q14671 828-1176, C1007S;Q1011I)
# Summary of the method: as §1
# PUM1 PUF domain R6-SFA = target: T1, PUM1 PUF domain R6-SFA (Homo sapiens, UniProt Q14671 828-1176, N1043S;Y1044F;Q1047A)
# T1 sequence: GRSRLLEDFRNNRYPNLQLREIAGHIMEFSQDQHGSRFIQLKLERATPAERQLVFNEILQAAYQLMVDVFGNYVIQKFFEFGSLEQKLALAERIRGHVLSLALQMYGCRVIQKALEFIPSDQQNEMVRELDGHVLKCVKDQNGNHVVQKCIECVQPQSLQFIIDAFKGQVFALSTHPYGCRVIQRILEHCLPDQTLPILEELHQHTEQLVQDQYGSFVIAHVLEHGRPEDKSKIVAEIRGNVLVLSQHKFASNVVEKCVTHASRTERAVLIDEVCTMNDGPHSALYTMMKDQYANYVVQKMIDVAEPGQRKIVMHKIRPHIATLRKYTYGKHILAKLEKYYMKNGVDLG
# Summary of the method: as §1
# PUM1 PUF domain R3-ARL = PUM1 PUF domain R3-ARL (Homo sapiens, UniProt Q14671 828-1176, C935A;Q939L)
# Summary of the method: as §1
# PUM1 PUF domain R8-CHR = PUM1 PUF domain R8-CHR (Homo sapiens, UniProt Q14671 828-1176, N1122C;Y1123H;Q1126R)
# Summary of the method: as §1
# PUM1 PUF domain R4-SMV = PUM1 PUF domain R4-SMV (Homo sapiens, UniProt Q14671 828-1176, N971S;H972M;Q975V)
# Summary of the method: as §1
# PUM1 PUF domain R1-KER = PUM1 PUF domain R1-KER (Homo sapiens, UniProt Q14671 828-1176, S863K;R864E;Q867R)
# Summary of the method: as §1
# PUM1 PUF domain R1-RKS = PUM1 PUF domain R1-RKS (Homo sapiens, UniProt Q14671 828-1176, S863R;R864K;Q867S)
# Summary of the method: as §1
# Sequence of PUM1 PUF domain R4-SMV (Q14671 828-1176 N971S/H972M/Q975V): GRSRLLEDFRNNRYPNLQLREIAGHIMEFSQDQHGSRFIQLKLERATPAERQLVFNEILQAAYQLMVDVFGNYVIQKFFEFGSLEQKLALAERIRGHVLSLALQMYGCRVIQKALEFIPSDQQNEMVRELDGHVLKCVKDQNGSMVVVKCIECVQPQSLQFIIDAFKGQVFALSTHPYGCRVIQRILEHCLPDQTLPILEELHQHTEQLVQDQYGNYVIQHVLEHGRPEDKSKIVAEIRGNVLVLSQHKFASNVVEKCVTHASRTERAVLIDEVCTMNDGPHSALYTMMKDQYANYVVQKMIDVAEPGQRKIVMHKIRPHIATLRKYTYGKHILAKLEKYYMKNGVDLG
sequence,measurement,setting,value
GGCUAGAACUAGUGGAUCCCCCGGCGCCCGGCGGCUCGAGCCCGGGUAAGUGUAAAUCGUCUGCAUGCCGCCGGGCGCCAUGCCUGCAGGUCGACUCUAGAAAACAUG,binding signal,PUM1 PUF domain R1-RQN,4.56 log2 enrichment (interaction score)
GGCUAGAACUAGUGGAUCCCCCGGCGCCCGGCGGCUCGAGCCCGGGUAAGUGUUAAUAGUCUGCAUGCCGCCGGGCGCCAUGCCUGCAGGUCGACUCUAGAAAACAUG,binding signal,PUM1 PUF domain R5-GWW,6.66 log2 enrichment (interaction score)
GGCUAGAACUAGUGGAUCCCCCGGCGCCCGGCGGCUCGAGCCCGGGUAAGUGUAAAUAGUCUGCAUGCCGCCGGGCGCCAUGCCUGCAGGUCGACUCUAGAAAACAUG,binding signal,PUM1 PUF domain R3-TFL,2.81 log2 enrichment (interaction score)
same,binding signal,PUM1 PUF domain R3-PWV,3.63 log2 enrichment (interaction score)
same,binding signal,PUM1 PUF domain R3-SNP,2.72 log2 enrichment (interaction score)
same,binding signal,PUM1 PUF domain R5-SRI,2.73 log2 enrichment (interaction score)
same,binding signal,PUM1 PUF domain R6-SFA,3.38 log2 enrichment (interaction score)
same,binding signal,PUM1 PUF domain R3-ARL,3.6 log2 enrichment (interaction score)
same,binding signal,PUM1 PUF domain R8-CHR,2.18 log2 enrichment (interaction score)
same,binding signal,PUM1 PUF domain R4-SMV,3.8 log2 enrichment (interaction score)
GGCUAGAACUAGUGGAUCCCCCGGCGCCCGGCGGCUCGAGCCCGGGUAAGUGUAUAUAGUCUGCAUGCCGCCGGGCGCCAUGCCUGCAGGUCGACUCUAGAAAACAUG,binding signal,PUM1 PUF domain R4-SMV,2.15 log2 enrichment (interaction score)
GGCUAGAACUAGUGGAUCCCCCGGCGCCCGGCGGCUCGAGCCCGGGUAAGUGUAAAUUGUCUGCAUGCCGCCGGGCGCCAUGCCUGCAGGUCGACUCUAGAAAACAUG,binding signal,PUM1 PUF domain R1-KER,3.72 log2 enrichment (interaction score)
same,binding signal,PUM1 PUF domain R1-RKS,4.69 log2 enrichment (interaction score)

# Reference: publication PMC8384837, “Expanding the binding specificity for RNA recognition by a PUF domain”
